Source: PubChem BioAssay (Tox21)
Records with an inconclusive call do not appear. The source made the active and inactive calls. Unless noted, the call rests on the fitted dose curve.

Legend:
[1] = Nuclear factor erythroid 2-related factor 2/antioxidant responsive element (Nrf2/ARE) small molecule agonists: qHTS cell viability counter screen in human keratinocytes (AID 1919968; active means well fitted curve in the direction sought with a large enough effect in the repeat runs; an effect the other way counts as inactive or inconclusive; further: nearly all actives have a fitted effect of over 55% in size)
Method in brief: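 Fluorescence read-out from CellTiter-Fluor after 1 h at 37 C. Wells held HaCaT-derived ARE-luciferase reporter cells (1,500/well) treated 23 h with DMSO-dissolved compounds. Run in the same wells as the luciferase agonist read.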

[2] = Nuclear factor erythroid 2-related factor 2/antioxidant responsive element (Nrf2/ARE) small molecule agonists: luciferase reporter gene qHTS assay in human keratinocytes (AID 1919969); further: nearly all actives have a fitted effect of over 35% in size
[3] = molecular target: Gonadotropin-releasing hormone receptor (Homo sapiens) (UniProt P30968); experiment: Human gonadotropin-releasing hormone receptor (GnRHR) small molecule agonists, calcium flux assay in GnRHR-HEK293 cells (AID 1920063); further: nearly all actives have a fitted effect of over 35% in size
Chain of Gonadotropin-releasing hormone receptor (Homo sapiens) (P30968 whole entry, looked up): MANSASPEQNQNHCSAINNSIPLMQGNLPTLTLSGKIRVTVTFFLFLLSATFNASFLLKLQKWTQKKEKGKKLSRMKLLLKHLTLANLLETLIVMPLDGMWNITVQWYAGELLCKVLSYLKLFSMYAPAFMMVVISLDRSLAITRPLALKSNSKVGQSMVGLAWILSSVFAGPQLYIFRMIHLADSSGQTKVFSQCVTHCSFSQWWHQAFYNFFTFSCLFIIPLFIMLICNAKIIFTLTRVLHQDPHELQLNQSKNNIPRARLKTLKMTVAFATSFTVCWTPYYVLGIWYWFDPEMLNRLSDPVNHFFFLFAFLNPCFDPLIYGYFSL
Method in brief: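 Calcium-dye fluorescence, Ex/Em=480/540, recorded every 1 sec over 3 min after compound addition to GnRHR-HEK293 cells. Cells had been seeded 18 hours earlier and dye-loaded for 1 hour at 37 C. Fifteen concentrations, triplicates.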

[4] = molecular target: KiSS-1 receptor (Homo sapiens) (UniProt Q969F8); experiment: Human kisspeptin (KISS1R) small molecule agonists, calcium flux assay in KISS1R-HEK293 cells (AID 1920064; active means well fitted curve in the direction sought with a large enough effect in the repeat runs; an effect the other way counts as inactive or inconclusive)
Chain of KiSS-1 receptor (Homo sapiens) (Q969F8 whole entry, looked up): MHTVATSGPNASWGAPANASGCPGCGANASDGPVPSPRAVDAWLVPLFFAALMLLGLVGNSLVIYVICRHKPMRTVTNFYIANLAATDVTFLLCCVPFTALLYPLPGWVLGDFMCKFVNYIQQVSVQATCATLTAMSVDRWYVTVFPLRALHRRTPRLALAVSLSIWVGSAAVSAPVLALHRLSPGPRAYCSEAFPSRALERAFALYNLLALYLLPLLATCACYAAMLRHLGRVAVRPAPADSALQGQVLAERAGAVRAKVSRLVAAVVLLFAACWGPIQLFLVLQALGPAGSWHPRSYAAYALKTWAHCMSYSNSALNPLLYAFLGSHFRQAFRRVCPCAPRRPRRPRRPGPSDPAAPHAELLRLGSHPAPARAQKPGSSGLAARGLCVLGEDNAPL
Method in brief: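 Calcium flux read-out: kinetic fluorescence at Ex/Em=480/540, 1 s intervals over 3 min, after pin-tool compound addition to dye-loaded KISS1R-HEK293 cells. Fifteen concentrations, triplicates.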

[5] = G protein-coupled receptor (GPCR) small molecule agonists, calcium flux assay: HEK293 wild type cell line counter screen (AID 1920065)
Method in brief: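 Agonist mode; 18 h seeding at 37 C, 1 h dye load at 37 C; compounds pinned from DMSO, ATP as positive control; kinetic fluorescence 480/540 nm, 3 min, 1 s reads; 15 concentrations, triplicate.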

[6] = p53 small molecule agonists, cell-based qHTS assay with human liver microsomes: qHTS cell viability counter screen (AID 1963579); further: nearly all actives have a fitted effect of over 45% in size
Method in brief: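 p53RE-bla cells, 4,000/well, dosed 5 hours after plating, with human liver microsomes (0.5 mg/mL final) plus NADPH (0.5 mg/mL final), 16 hours at 37 C. Viability read as CellTiter-Glo luminescence after 30 min at room temperature.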

[7] = p53 small molecule agonists, cell-based qHTS assay with rat liver microsomes: qHTS cell viability counter screen (AID 1963580); further: nearly all actives have a fitted effect of over 45% in size
Method in brief: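 Cytotoxicity counter screen: intracellular ATP read by CellTiter-Glo luminescence in the p53 reporter wells. HCT-116 p53RE-bla cells were treated for 16 h at 37 C alongside rat liver microsomes and NADPH, each 0.5 mg/mL final.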

[8] = p53 small molecule agonists, cell-based qHTS assay: qHTS cell viability counter screen (AID 1963581); further: nearly all actives have a fitted effect of over 45% in size
Method in brief: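 Cytotoxicity read-out: ATP-based luminescence (CellTiter-Glo, 30 min RT) measured in the same wells as the p53 reporter assay, HCT-116 p53RE-bla cells, 16 h compound exposure at 37 C.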

[9] = p53 small molecule agonists, cell-based qHTS assay (AID 1963582; active means well fitted activation curve with a large enough effect in the signal ratio in the repeat runs, not every such curve was filed as active; the % refers to the signal ratio)
Method in brief: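 Fluorescence intensity read-out of a beta-lactamase reporter under a p53 response element. Cells were exposed to DMSO-dissolved compounds for 16 h at 37 C, then developed with FRET substrate for 2 h at RT.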

[10] = molecular target: 5-hydroxytryptamine receptor 2A (Homo sapiens) (UniProt P28223); experiment: 5-hydroxytryptamine receptor 2A (HTR2A) small molecule antagonists, cell-based qHTS assay (AID 1963586); further: nearly all actives have a fitted effect of over 45% in size
Chain of 5-hydroxytryptamine receptor 2A (Homo sapiens) (P28223 whole entry, looked up): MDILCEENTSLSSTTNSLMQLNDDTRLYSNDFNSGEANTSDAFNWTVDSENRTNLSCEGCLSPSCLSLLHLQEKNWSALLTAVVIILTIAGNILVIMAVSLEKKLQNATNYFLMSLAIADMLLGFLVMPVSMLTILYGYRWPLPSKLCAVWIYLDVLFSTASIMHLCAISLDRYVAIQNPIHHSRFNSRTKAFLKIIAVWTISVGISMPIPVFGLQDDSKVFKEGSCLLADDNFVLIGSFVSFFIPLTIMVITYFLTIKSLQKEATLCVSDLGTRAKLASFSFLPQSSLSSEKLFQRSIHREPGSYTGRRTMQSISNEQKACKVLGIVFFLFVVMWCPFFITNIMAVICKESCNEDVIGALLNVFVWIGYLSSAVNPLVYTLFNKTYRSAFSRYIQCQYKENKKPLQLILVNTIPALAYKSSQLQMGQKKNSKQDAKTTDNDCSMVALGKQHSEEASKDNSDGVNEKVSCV
Method in brief: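 CHO cells stably expressing human HTR2A were plated for 18 h at 37 C, then loaded with calcium dye for 1 h. Compounds were preincubated 5 min at room temperature before DOI (4 nM solution) was added. Kinetic fluorescence was read for 3 min.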

[11] = molecular target: 5-hydroxytryptamine receptor 2A (Homo sapiens) (UniProt P28223); experiment: 5-hydroxytryptamine receptor 2A (HTR2A) small molecule agonists, cell-based qHTS assay (AID 1963587); further: nearly all actives have a fitted effect of over 30% in size
Method in brief: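 Kinetic calcium-flux fluorescence (2 min, 1 sec intervals) after compound addition in agonist mode. HTR2A-CHO cells were cultured 18 h, then dye-loaded 1 h at 37 C.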

[12] = molecular target: Muscarinic acetylcholine receptor M1 (Homo sapiens) (UniProt P11229); experiment: Cholinergic receptor muscarinic 1 (CHRM1) small molecule antagonists, cell-based qHTS assay (AID 1963588); further: nearly all actives have a fitted effect of over 40% in size
Chain of Muscarinic acetylcholine receptor M1 (Homo sapiens) (P11229 whole entry, looked up): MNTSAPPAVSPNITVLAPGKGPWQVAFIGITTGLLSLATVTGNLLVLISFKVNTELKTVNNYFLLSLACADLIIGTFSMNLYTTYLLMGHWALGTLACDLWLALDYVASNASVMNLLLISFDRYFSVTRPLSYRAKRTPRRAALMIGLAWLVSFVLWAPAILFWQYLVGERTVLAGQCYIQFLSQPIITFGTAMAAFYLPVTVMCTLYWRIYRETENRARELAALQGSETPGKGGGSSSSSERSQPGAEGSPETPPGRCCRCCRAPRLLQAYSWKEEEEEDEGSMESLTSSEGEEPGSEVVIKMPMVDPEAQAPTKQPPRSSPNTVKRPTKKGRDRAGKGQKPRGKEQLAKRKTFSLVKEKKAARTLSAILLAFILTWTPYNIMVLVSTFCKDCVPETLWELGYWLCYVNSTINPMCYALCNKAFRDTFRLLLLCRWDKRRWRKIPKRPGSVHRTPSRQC
Method in brief: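 Compounds were tested at 15 concentrations in three independent runs. Dye-loaded CHRM1-CHO cells were exposed 5 min at room temperature before stimulation by acetylcholine added at 50nM. Intracellular calcium was read kinetically on FDSS for 3 min.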

[13] = molecular target: Muscarinic acetylcholine receptor M1 (Homo sapiens) (UniProt P11229); experiment: Cholinergic receptor muscarinic 1 (CHRM1) small molecule agonists, cell-based qHTS assay (AID 1963589); further: nearly all actives have a fitted effect of over 35% in size
Method in brief: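 Calcium flux read-out: kinetic fluorescence at 1 sec intervals after pin-tool compound addition to dye-loaded CHRM1-CHO cells (human M1). Agonist mode; 15 concentrations tested in triplicate independent runs.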

[14] = cAMP Responsive Elements (CRE) small molecule agonists, cell-based qHTS assay (AID 1963590)
Method in brief: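 Beta-lactamase reporter readout: LiveBLAzer B/G FRET substrate, 2 h at room temperature, added after 3 h compound treatment of CRE-bla HEK 293T cells at 37 C/5% CO2.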

[15] = cAMP Responsive Elements (CRE) small molecule antagonists, cell-based qHTS assay (AID 1963591; active means well fitted inhibition curve with a large enough effect in the signal ratio in the repeat runs, not every such curve was filed as active; the % refers to the signal ratio)
Method in brief: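 HEK293T CRE-bla; 18 h preincubation; compound pin-transfer; NKH477 0.25 uM final, 3 h, 37 C; LiveBLAzer FRET substrate 2 h RT.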

[16] = molecular target: Beta-2 adrenergic receptor (Homo sapiens) (UniProt P07550); experiment: Adrenergic beta2 receptor (ADRB2) small molecule antagonists, cell-based qHTS assay (AID 1963592); further: series mostly up to about 92 µM; nearly all actives have a fitted effect of over 50% in size
Chain of Beta-2 adrenergic receptor (Homo sapiens) (P07550 whole entry, looked up): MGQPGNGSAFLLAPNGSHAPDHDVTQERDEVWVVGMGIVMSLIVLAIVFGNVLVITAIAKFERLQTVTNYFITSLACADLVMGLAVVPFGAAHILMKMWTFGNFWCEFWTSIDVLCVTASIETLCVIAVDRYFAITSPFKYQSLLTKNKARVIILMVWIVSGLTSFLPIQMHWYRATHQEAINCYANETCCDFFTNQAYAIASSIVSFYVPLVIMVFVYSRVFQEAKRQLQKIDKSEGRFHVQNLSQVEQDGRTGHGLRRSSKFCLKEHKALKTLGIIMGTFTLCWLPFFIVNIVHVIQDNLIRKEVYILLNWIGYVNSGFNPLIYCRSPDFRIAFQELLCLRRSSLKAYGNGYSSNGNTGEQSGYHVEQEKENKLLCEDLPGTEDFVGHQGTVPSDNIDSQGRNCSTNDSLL
Method in brief: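 Assay format: CHO-ADRB2 cells, 18-20hr seeding at 37C/5% CO2, then compound plus 1nM isoproterenol agonist mix for 0.5hr RT. Homogeneous time-resolved fluorescence cAMP detection after 1hr, expressed as 665/615 nm ratio.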

[17] = molecular target: D(2) dopamine receptor (Homo sapiens) (UniProt P14416); experiment: Dopamine D2 receptor (DRD2) small molecule agonists, cell-based qHTS assay (AID 1963594); further: nearly all actives have a fitted effect of over 35% in size
Chain of D(2) dopamine receptor (Homo sapiens) (P14416 whole entry, looked up): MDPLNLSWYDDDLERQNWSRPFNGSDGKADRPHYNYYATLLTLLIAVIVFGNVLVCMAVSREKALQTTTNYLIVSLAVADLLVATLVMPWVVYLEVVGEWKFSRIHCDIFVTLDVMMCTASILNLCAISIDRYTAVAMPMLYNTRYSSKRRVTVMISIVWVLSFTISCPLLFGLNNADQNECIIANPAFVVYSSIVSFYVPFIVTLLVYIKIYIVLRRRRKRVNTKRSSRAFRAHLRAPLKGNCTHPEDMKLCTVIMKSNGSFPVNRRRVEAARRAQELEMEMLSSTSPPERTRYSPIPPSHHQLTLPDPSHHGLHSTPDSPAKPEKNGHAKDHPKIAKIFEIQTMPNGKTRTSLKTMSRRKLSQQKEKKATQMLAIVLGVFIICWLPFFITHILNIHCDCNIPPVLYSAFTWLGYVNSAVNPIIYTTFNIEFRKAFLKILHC
Method in brief: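 cAMP accumulation in DRD2-HEK293 cells measured by HTRF after 1 h detection; compounds added 10 min before NKH477 (200nM […]) forskolin-analogue stimulation, 30 min at room temperature, with Ro20-1724 present at 0.1 mM final.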

[18] = molecular target: D(2) dopamine receptor (Homo sapiens) (UniProt P14416); experiment: Dopamine D2 receptor (DRD2) small molecule antagonists, cell-based qHTS assay (AID 1963595; active means well fitted inhibition curve with a large enough effect in the signal ratio in the repeat runs, with a control signal flat; the % refers to the signal ratio)
Method in brief: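 Stable D2 receptor HEK293 line, 24 h after seeding. Compound preincubated 10 min, then quinpirole (12 nM) with forskolin analogue NKH477 (200 nM), 30 min, room temperature. Detection by time-resolved FRET of cAMP.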

[19] = molecular target: Beta-2 adrenergic receptor (Homo sapiens) (UniProt P07550); experiment: Adrenergic beta2 receptor (ADRB2) small molecule agonists, cell-based qHTS assay (AID 1963593);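 further: CHO cells stably overexpressing human ADRB2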
Method in brief: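 CHO cells stably over-expressing ADRB2 were plated overnight at 37C, then dosed with compounds plus a stimulation mix containing 100uM IBMX and 25uM Ro-20-1724 for 0.5hr at room temperature. cAMP was measured by HTRF competition, 1hr.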
On the % scale 0 is the no-effect control and ±100 the full control effect.

O=C(O)CN(CCCN(CC(=O)O)CC(=O)O)CC(=O)O
inactive: activity change, negative = cytotoxicity [1] -0.241% [at 19 µM] | activity, positive = activation [2] -12.6% [at 19 µM] | activity change [3] 14.7% [at 11.8 µM, stronger effect = higher value] | activation [4] -0.261% [at 15.8 µM] | activation [5] 9.2% [at 11.8 µM] | activity change, negative = cytotoxicity [6] 10.7% [at 13.5 µM] | activity change, negative = cytotoxicity [7] 9.92% [at 13.5 µM] | activity change, negative = cytotoxicity [8] 11.6% [at 13.5 µM] | activation [9] 5.83% [at 13.5 µM] | activity, negative = inhibition [10] 19% [at 12.7 µM] | activation [11] 8.84% [at 15.9 µM] | activity, negative = inhibition [12] -1.12% [at 12.6 µM] | activation [13] 5.74% [at 15.8 µM] | activation [14] 1.21% [at 19 µM] | activity change, negative = inhibition [15] 19.1% [at 18.9 µM] | activity change, negative = inhibition [16] 0.405% [at 19 µM] | activation [17] -4.48% [at 19 µM] | activity change, negative = inhibition [18] 6.03% [at 18.9 µM]

O=C(O)CC(=O)O
inactive: Potency [1] | Potency [2] | Potency [3] | Potency [4] | Potency [5] | Potency [6] | Potency [7] | Potency [8] | Potency [9] | Potency [10] | Potency [11] | Potency [13] | Potency [14] | Potency [15] | Potency [17]

CC(=O)Nc1ccc(N=Nc2cc(C)ccc2O)cc1
inactive: Potency [1] | Potency [2] | Potency [3] | Potency [4] | Potency [5] | Potency [6] | Potency [7] | Potency [8] | Potency [9] | Potency [10] | Potency [11] | Potency [12] | Potency [13] | Potency [14] | Potency [16] | Potency [19] | Potency [17] | Potency [18]

CS(C)(=O)=O
inactive: Potency [1] | Potency [2] | Potency [3] | Potency [4] | Potency [5] | Potency [6] | Potency [7] | Potency [8] | Potency [9] | Potency [10] | Potency [11] | Potency [13] | Potency [14] | Potency [15] | Potency [16] | Potency [19] | Potency [17] | Potency [18]

CN(C)CCCN(C)CCCN(C)C
inactive: Potency [1] | Potency [2] | Potency [3] | Potency [4] | Potency [5] | Potency [6] | Potency [7] | Potency [8] | Potency [9] | Potency [10] | Potency [11] | Potency [12] | Potency [13] | Potency [14] | Potency [15] | Potency [16] | Potency [17]

CC(=O)[C@H]1CC[C@H]2[C@@H]3CCC4=CC(=O)CC[C@]4(C)[C@H]3CC[C@]12C
inactive: Potency [1] | Potency [2] | Potency [3] | Potency [4] | Potency [5] | Potency [6] | Potency [7] | Potency [8] | Potency [16] | Potency [17] | Potency [18]

C1=Cc2ccccc2C1
inactive: Potency [1] | Potency [2] | Potency [3] | Potency [4] | Potency [5] | Potency [6] | Potency [7] | Potency [8] | Potency [9] | Potency [10] | Potency [11] | Potency [12] | Potency [13] | Potency [15] | Potency [16] | Potency [17] | Potency [18]

N=c1nc(N2CCCCC2)cc(N)n1O
inactive: Potency [1] | Potency [2] | Potency [3] | Potency [4] | Potency [5] | Potency [6] | Potency [7] | Potency [9] | Potency [10] | Potency [11] | Potency [12] | Potency [13] | Potency [14] | Potency [15] | Potency [16] | Potency [19] | Potency [17] | Potency [18]
